The entries come from a sample that favours hits as a whole.
HBB splicing: qHTS Assay for Modulators of Hemoglobin Beta Chain Splicing; HBB splicing reporter cell assay, activation; EGFP reporter with mutant IVS2-654 intron; response scale: normalised to 500 nM splice-correcting PNA; Potency, µM (highest dose often 46.1 µM), inactives show at the top dose activation, most hits filed as activators; 65,000 compounds, 0.06% hits; AID 925, 2007; also: potency is read from the fitted curve at half-maximal effect; 0% is about no effect
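Compounds were applied for 2 days to HeLa EGFP-654 cells, 500/well in Optimem with 2% FCS. The reporter's EGFP is disrupted by mis-splicing of beta-globin intron IVS2-654. Readout: summed well GFP fluorescence from 488 nm laser scanning; reference was 500 nM antisense […] 654 PNA.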
UbGFP stabilizer: Ubiquitin-GFP Assay. 67,000 tested, under 10 active. AID 526, 2006. Ubiquitin-GFP reporter cells, proteasome inhibition, GFP fluorescence; response scale: untreated = 0%, 10 µM MG-132 = 100%. Potency, µM (series often up to 45.9 µM), for the others: at the highest dose activation (GFP accumulation), actives largely listed as activators; active = well fitted activation curve with a large enough effect, not every such curve was filed as active; inconclusive = small, poorly fitted or top-dose-only effect, or another doubt; inactive = no such curve, though single readings can be large or run the other way; also: potency is read from the fitted curve at half-maximal effect
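Proteasome blockade was scored as a rise in GFP-expressing U2OS cells carrying a ubiquitin(G76V)-GFP construct, imaged after 4 hr compound treatment at 37 °C across a 46 uM–2.9 nM series.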
GFP derepression: qHTS Assay for Epigenetic Modulators | mouse C127i GFP locus derepression, cytometry, 30 h | AID 597, 2007 | 68,000 compounds, 0.09% hits | Potency, µM (top dose mostly 46.1 µM), without a hit: top-dose GFP derepression (activation); also: % of control where 0% means no effect
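Locus derepression in mouse mammary C127i cells whose integrated CMV-GFP reporter is normally silent; GFP expression after 30 h compound treatment was quantified by counting fluorescent cells.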
IkB signaling: IkB Signaling; ABC-DLBCL IkBa-CBG/CBR dual luciferase ratio, 4 h; response scale: scaled: untreated 0%, proteasome inhibitor 100%; Potency, µM (highest dose often 57.1 µM), inactives show at the top dose IkBa stabilization activation; 110,000 compounds, 0.04% hits; active = well fitted curve in the direction sought with a large enough effect in the signal ratio, not every such curve was filed as active; inconclusive = small, poorly fitted or top-dose-only effect, or a change in a side signal; the % refers to the signal ratio;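 also: potency is read from the fitted curve at half-maximal effect; the direction sought is a rising ratio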
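In this assay, an IκBα–CBG68 fusion accumulates when IKK-driven degradation is blocked; native CBR normalizes for cell number. OCI-Ly3 cells were treated 4 h with compound and doxycycline, then green and red light read after Chroma-Glo addition.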
Hsp90 Hop PPI: qHTS Assay for Disrupters of an Hsp90 Co-Chaperone Interaction; Hsp90 C-terminal peptide / TPR2A (Hop) interaction, human; AlphaScreen TPR2A-His6 binding biotin-Hsp90 C-terminal peptide; Potency, µM (titrated, usually from 57 µM), without a hit: top-dose activity change, negative = inhibition; 71,000 compounds, 0.44% hits; active = well fitted curve in either direction with a large enough effect; inconclusive = small, poorly fitted or top-dose-only effect, or another doubt; also: potency is read from the fitted curve at half-maximal effect; % is scaled to controls: 0 for no effect and ±100 for the full control effect
Hsp90-TPR2A inh: Confirmation Concentration-Response Assay and Counterscreen for Disrupters of an Hsp90 Co-Chaperone Interaction; activity, negative = inhibition, % at 40 µM or 46 µM, hits read low; AlphaScreen TPR2A-His6 / biotin-Hsp90 peptide binding; shares compounds with Hsp90 Hop PPI; 45 compounds, 100% hits; AID 632, 2007;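 active = compound lowering the Hsp90 and TPR2A binding signal, whether or not the linker counterscreen also flagged it as an artifact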
Active calls of the source: *; ? = inconclusive; . = no result given; + = active, no number; ! = not confirmed by another sample; [ ] = dose if it differs, or a comment. Unless noted, calls follow the shape of the dose curve; as a rule, active = well fitted curve in the direction sought with a large enough effect; inconclusive = small, poorly fitted or top-dose-only effect, or another doubt; inactive = no such curve, though single readings can be large; an effect the other way counts as inactive or inconclusive.

SMILES | HBB splicing | UbGFP stabilizer | GFP derepression | IkB signaling | Hsp90 Hop PPI | others
CC1=C2[C@@H]3OC(=O)[C@H](C)[C@H]3CC[C@@]2(C)C=CC1=O | . | 3% | 0%[9.22 µM] | -1%[11.4 µM] | -3%
CC(C)[C@H]1C(=O)N2CCC[C@@H]2[C@]2(O)O[C@@](NC(=O)[C@H]3C=C4c5cccc6[nH]cc(c56)C[C@H]4N(C)C3)(C(C)C)C(=O)N12 | . | 1% | -2%[9.22 µM] | -1%[11.4 µM] | -22%
N[C@H](Cc1ccc(N(CCCl)CCCl)cc1)C(=O)O | 2% | -2% | -3% | 30% | -18%
Clc1cccc2ccccc12 | 0% | . | . | -1% | -1%
C=CC(C)=O | -1% | . | . | 0% | 5%
O=C(O)CN1CCN(CC(=O)O)CC(=O)[O][Hg][O]C(=O)C1 | 4%[9.22 µM] | -4%[9.17 µM] | 10%[9.22 µM] | 4µM* | 1%[11 µM]
CC(=O)[O-].CC(=O)[O-].O.O.[Cd+2] | -1% | . | . | 5µM* | -3%
CC[C@H](CO)NC(=O)[C@@H]1C=C2c3cccc4[nH]cc(c34)C[C@@H]2N(C)C1 | 2% | 7% | -3% | 2% | -12%
O=C(O)[C@@H]1[C@H](C(=O)O)[C@]2(Cl)C(Cl)=C(Cl)[C@@]1(Cl)C2(Cl)Cl | 1%[9.22 µM] | 2%[9.17 µM] | 3.2µM* | 3.2µM* | -2%[11 µM]
CN1CCN(C(=O)COc2ccc3ccccc3c2Br)CC1 | -1% | 0% | 3% | -3% | 2.5µM*
CCn1nc(-c2cccs2)nc2c(=O)n(C)c(=O)nc1-2 | 0%[57.5 µM] | 0% | 4% | ? | 1.6µM* | Hsp90-TPR2A inh=+
O=C1C[C@@H]2OCC=C3CN4CC[C@]56c7ccccc7N1[C@H]5[C@@H]2[C@H]3C[C@@H]46 | . | -1% | 9%[9.22 µM] | 0%[11.4 µM] | -6%
COc1cc2c(cc1OC)-c1c(O)c(OC)cc3c1[C@@H](C2)N(C)CC3 | . | 3% | -4%[9.22 µM] | 1%[11.4 µM] | ?
NCC(CC(=O)O)c1ccc(Cl)cc1 (centres undefined) | -1%[57.5 µM] | -2% | -2% | 2% | 0%
CN1C[C@@H](CNC(=O)OCc2ccccc2)C[C@H]2c3cccc4c3c(cn4C)C[C@@H]21 | 0% | -1% | 2% | -7% | -29%
N#CC(C#N)=Cc1cc(O)c(O)c(O)c1 | 0% | 3% | 0% | 2% | 7.9µM*
N[C@@H](Cc1cc(O)c(O)cc1O)C(=O)O | 2% | -7% | -3% | 1% | 7.9µM*
NC[C@@H](CC(=O)O)c1ccc(Cl)cc1 | 0%[20.6 µM] | -9% | 0% | 3.2µM*! | -2%
Cn1nc(Cc2ccccc2)nc2c(=O)n(C)c(=O)nc1-2 | . | . | . | . | . | Hsp90-TPR2A inh=+
O=C(O)Cc1cccnc1C(=O)O | . | 1% | 0% | 0% | 7.9µM*
C[C@]1(C(=O)O)[C@@H]2CC[C@@H](O2)[C@@]1(C)C(=O)O | 1% | 7% | 0% | ? | -10%
COCCCn1c(N)c(C(=O)NCCC(C)C)c2nc3ccccc3nc21 | -2%[0.369 µM] | 1% | 2% | ? | 25µM*
c1ccc2c(c1)-c1cccc3cccc-2c13 | 0% | . | . | 0% | 32µM*
CN(N=O)c1ccc(O)c(O)c1 | 2% | 15% | -1% | 2% | 3.2µM*
CCCCCCCCCCCCCC(=O)O[C@H]1[C@@H](C)[C@@]2(O)[C@@H](C=C(CO)C[C@]3(O)C(=O)C(C)=C[C@@H]23)C2C(C)(C)[C@]21OC(C)=O (some centres undefined) | 0% | -3% | -2% | ? | -29%
Brc1ccc(Oc2ccc(Br)cc2Br)c(Br)c1 | 0% | . | . | -1% | 32µM*
CC(=O)[C@@H]1CC[C@@H]2[C@H]3CC[C@H]4C[C@@H](O)CC[C@]4(C)[C@@H]3C(=O)C[C@]21C | 1% | 0% | -2% | 12% | -6%
O=C(O)COc1ccccc1 | 0% | . | . | 1% | -4%

Source: PubChem BioAssay
